Source: PubChem BioAssay AID1203 (The Scripps Research Institute Molecular Screening Center, 2008)
Hit rate of the full screen: of about 200,000 compounds, about 80 (0.04%) were called active.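 The calls were made as follows: active = activation above the mean across all tested compounds plus 3 SD, cutoff set per campaign (cut at about 5.5% in these data); inactive = the rest.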 Shown is part of a subset that was picked to be rich in actives.

Assay: Hsp70 promoter-driven reporter induction – cell-based, HeLa, Hsp70 promoter luciferase, luminescence, 10 µM, primary screen (AID 1203);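 also: 100% = MG132 at 30 µM as the positive control and 0% = DMSO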
Settings: at 10 µM, stronger effect = higher value, scaled: vehicle 0, proteasome-inhibitor control 100%

activation, active:
COc1ccc(CS(=O)/C(Cl)=C(/Cl)C(=O)Nc2ccc(OC)nc2)cc1 (stereo unspecified) 20%
COc1ccc(NC(=O)/C(Cl)=C(/Cl)S(=O)Cc2ccc(C)cc2)cn1 (stereo unspecified) 24.9%
O=C(/C=C/Sc1ncn[nH]1)c1ccc(Cl)cc1 26.9%
COCCn1c(C)cc(C(=O)CSc2nc3ccccc3c(=O)n2C(C)COC)c1C (stereo unspecified) 8.58%

activation, inactive:
CC(=O)N1CCN(CC(=O)Nc2ccc(SC(F)F)cc2)CC1 -0.16%
C/C(=N\NC(=O)CNc1cccc2ccccc12)c1ccc(Br)s1 -0.39%
COc1ccc2c(c1)CCC/C2=N\OC(=O)c1ccccc1F 0.09%
O=C(CN1C(=O)NC2(CCCC2)C1=O)NCC1CCCO1 (stereo unspecified) 0.18%
C=CCn1cc(C(=O)NCc2ccc(Cl)cc2)c(=O)c2cc(S(=O)(=O)N(CC)CC)ccc21 -0.11%
O=C(NCCOCc1ccc(Cl)cc1)c1ncn[nH]1 -0.36%
CC(C)CN(C(=O)CN1CCN(S(=O)(=O)c2ccccc2)CC1)c1c(N)n(CC(C)C)c(=O)[nH]c1=O 0.23%
COCC(C)n1c(C)cc(C(=O)CSc2cc(C)c3ccccc3n2)c1C (stereo unspecified) -0.27%
CC(=O)Nc1nc2ccccc2n1Cc1ccc(C)cc1 -0.13%
Cc1ccnc(SCC(N)=O)n1 -0.02%
O=C(O)c1n[nH]nc1-c1ccccc1 -0.44%
CCCOC1CCCN(Cc2cn(C)nc2-c2ccccc2F)C1 (stereo unspecified) -0.04%
COc1ccccc1C(c1nnnn1CC1CCCO1)N1CCN(c2ccccc2)CC1 (stereo unspecified) -0.43%
COc1ccc(S(=O)(=O)N(C)CC(=O)N2CCCC2)cc1Cl -0.1%
O=C(COc1ccc(Cl)cc1[N+](=O)[O-])N1CCCCC1 0.04%
CCSC1=NCCN1S(=O)(=O)c1ccc(F)cc1 -0.26%
CC(NC(=O)CC1SC(N)=NC1=O)c1ccccc1 (stereo unspecified) -0.02%
CCCC1NC(=S)NC(C)=C1C(C)=O (stereo unspecified) -0.09%
COCC(C)n1c(SCc2ccc(C(=O)OC)o2)nc2ccccc2c1=O (stereo unspecified) -0.28%
COc1ccc(N(CC(=O)Nc2ccc(C)cc2C)S(=O)(=O)c2ccccc2[N+](=O)[O-])c(OC)c1 -0.09%
Cn1nc(C(F)(F)F)c2cc(C(=O)N3CCOCC3)sc21 0.19%
N#C/C(=C/c1ccc(N2CCOCC2)o1)C(=O)N1CCOCC1 -0.09%
Cc1cc(C)n2nc(SCC(=O)NC(=O)NCc3ccco3)nc2n1 -0.06%
CC(OC(=O)c1ccccc1OCc1ccc(Cl)cc1)C(N)=O (stereo unspecified) -0.14%
CCOC(=O)c1c(NC(=S)NC(=O)/C=C/c2cccs2)sc(C)c1C -0.28%
O=C(CCCN1C(=O)/C(=C/c2ccccc2)SC1=S)Nc1ccc(O)cc1 -0.12%
Cc1cc(C)c2[nH]c(=O)c(CN(Cc3ccccc3)C(=S)NCCCN(C)C)cc2c1 -0.22%
Cc1cc(C(=O)NNC(=O)c2cccc(S(=O)(=O)N3CCOCC3)c2)c2ccccc2n1 -0.21%
COc1ccc(OCC(O)CNC(=O)Nc2ccc(Cl)cc2)cc1 (stereo unspecified) -0.12%
COc1ccc(COC(=O)N/N=C(\C)CC(=O)Nc2ccc(Cl)cc2)cc1 -0.38%
CN1C(=O)/C(=C/c2ccc(C(=O)NC3CCCC3)cc2)Oc2ccccc21 0.12%
COc1ccc(-c2nc(N)sc2C2(O)C(=O)Nc3c(Br)cc(F)cc32)cc1OC (stereo unspecified) -0.09%
CC(NC(=S)Nc1ccc(OC(F)F)cc1)c1ccc(F)cc1 (stereo unspecified) -0.29%
COc1cccc(CNC(=O)CCC2CCCN(C(=O)c3ccoc3C)C2)c1 (stereo unspecified) -0.21%
CN(C)C(=O)N1CCNCC1 -0.1%
O=S(=O)(c1ccc(F)cc1)n1ccc(-c2cnc(-c3ccccc3)s2)n1 -0.1%
CC(=O)c1ccc(NC(=S)N(Cc2ccccc2)C(C)C2CC2)cc1 (stereo unspecified) -0.19%
O=C(CSc1ccc([N+](=O)[O-])cn1)Nc1ccc(N2CCOCC2)cc1 -0.24%
NC(=O)c1ccc(NC(=O)COC(=O)c2c3c(nc4ccccc24)/C(=C\c2ccc4c(c2)OCO4)CCC3)cc1 -0.43%
Cc1cccc(C)c1NC(=S)N(Cc1cccnc1)Cc1ccccc1Cl -0.11%
O=C(CSc1nncs1)NC1CCCc2ccccc21 (stereo unspecified) -0.09%
COc1ccc(NC(=O)/C(C#N)=C\c2cc(OC)c(OCc3ccc(C(=O)O)cc3)cc2Br)cc1 -0.51%
COc1ccc(CC(NC(C)=O)C(=O)NC2CCN(C(=O)c3ccc(OC)c(OC)c3)CC2)cc1OC (stereo unspecified) -0.19%
CCNc1nc(NC(C)C)nc(N2CC(=O)N(CC(=O)OCC)C2=N)n1 -0.19%
CC(C)(C)NCCCOc1ccc(Cl)cc1C(C)(C)C -0.26%
CCN1CCN(C(=O)CN(C)S(=O)(=O)c2ccc3ccccc3c2)CC1 -0.21%
CC1CCN(C(=S)c2cccc([N+](=O)[O-])c2)CC1 -0.04%
CC(=O)c1c(C)[nH]c(C(=O)OCC(=O)NCCC(C)C)c1C -0.33%
CCOC(=O)NN1C(=O)c2ccccc2NC1c1ccccc1O (stereo unspecified) -0.07%
O=C1NC2(CCCCCC2)C(=O)N1CCS(=O)(=O)Oc1ccccc1 -0.27%
CCc1ccccc1NC(=O)CN(C)C(=O)COc1ccc(C)nc1[N+](=O)[O-] -0.28%
O=C(COC(=O)CCc1ccc(S(=O)(=O)N2CCOCC2)cc1)Nc1cccc(Cl)c1 -0.33%
Cc1ccccc1N1C(=O)C(Oc2ccc(Cl)cc2)C1CNCC1CCCO1 (stereo unspecified) -0.08%
CN1CCN(C(=O)CCc2nc(-c3ccc(Cl)cc3)no2)CC1 -0.33%
O=Cc1cn(Cc2ccccc2)nc1-c1cccnc1 -0.04%
COc1cccc(OCc2cc(/C=N/NC(=O)c3nc(Cl)c(Cl)c(N)c3Cl)ccc2OC)c1 -0.07%
O=[N+]([O-])c1cccc(C2=NCCS2)c1 -0.29%
CCOCCCNC(=O)C(NC(=O)c1ccccc1O)c1ccccc1 (stereo unspecified) -0.12%
O=C(CCC(=O)c1cccs1)NC1CCCCCC1 -0.2%
Cc1ccc(CN2CCN(Cc3ccc4ncccc4c3)CC2CCO)cc1 (stereo unspecified) -0.4%
Fc1ccccc1CNC(=S)Nc1ccc(Cl)cc1 -0.2%
O=C1Oc2ccccc2C(=O)/C1=C/c1ccccc1O -0.37%
COc1cccc(-c2nn(-c3ccccc3)cc2/C=C(\C#N)C(=O)NCCCn2ccnc2)c1 -0.06%
CSCCC(NC(=O)COc1ccccc1)C(=O)Nc1ccc(C)cc1 (stereo unspecified) -0.22%
COc1ccccc1C(=O)CSc1cccc[n+]1[O-] 0.19%
CC(C)Oc1ccccc1C(=O)NC(CO)C(=O)O (stereo unspecified) 0.09%
Cc1ccc(Cl)c(NC(=O)CN(C)CC(=O)Nc2ccc(F)c(F)c2F)c1Cl -0.39%
C/C(=N/OC(=O)c1c(-c2c(F)cccc2Cl)noc1C)c1cnccn1 -0.36%
NS(=O)(=O)c1ccc(CCNC(=S)Nc2ccc(S(N)(=O)=O)cc2)cc1 0.04%
NC(=O)C[C@@H]1NC(=O)CNC(=O)c2cc([N+](=O)[O-])cc(I)c2NCCC(C(N)=O)NC1=O (stereo partly specified) 0.03%
COc1ccc(CCNC(=O)CSc2nnc3ccc(-c4ccncc4)nn23)cc1 -0.16%
COc1ccc(NC(=O)COC(=O)c2ccc(NS(=O)(=O)/C=C/c3ccccc3)cc2)cc1 -0.47%
Cc1ccc(-c2ccc(/C=N/NC(=O)CN3CCOCC3)o2)cc1[N+](=O)[O-] -0.19%
C/C(CC(=O)N1CCN(C=O)CC1)=N\NC(=O)c1ccc(Br)cc1 -0.22%
OCCC1CN(Cc2cnc(-c3ccccc3)s2)CCN1CCc1ccccc1 (stereo unspecified) 0.55%
COc1ccc(Cn2c(=O)cc(C)[nH]c2=S)cc1 0.13%
CC(=O)Nc1ccc(OCC(=O)NCc2ccc(C)cc2)cc1 -0.17%
O=S(=O)(ON(c1ccccc1)S(=O)(=O)c1ccccc1)c1ccccc1 -0.24%
COc1ccc(NC(=S)NCCNC(C)=O)cc1 0.67%
CC(C)CC(=O)NC(=S)Nc1ccc(F)cc1F -0.43%
CCCC1CCC(=NNC(=S)NCCc2ccccc2)CC1 (stereo unspecified) -0.28%
CC(=C/c1ccccc1)/C=N/NC(=O)c1cc(C)oc1C 0%
CCCNCc1cc(OCC)c(OCC(=O)Nc2ccccc2)cc1Br -0.15%
CC(=O)Nc1ccc(C(=O)OCC(=O)Nc2ccc([N+](=O)[O-])cc2C(F)(F)F)cc1 -0.04%
CC(OC(=O)c1ccccc1N1C(=O)C2C3CCC(C3)C2C1=O)C(=O)c1ccccc1 (stereo unspecified) -0.1%
Cc1cc(C)n(CC(=O)Nc2ccc([N+](=O)[O-])cc2)n1 -0.28%
N=C1C(=O)OCC1c1ccccc1NC(=O)CN1CCCCC1 (stereo unspecified) -0.34%
CC(C)NC(=O)NC(=O)CSc1nnc(-c2ccccc2F)n1N 0.03%
CN(C)c1ccc(C(CNC(=O)c2ccc(F)cc2)c2c[nH]c3ccccc23)cc1 (stereo unspecified) -0.32%
COc1ccc(NC(=S)Nc2ccccc2Cl)cn1 -0.12%
Cc1cccc(CSc2nnc(C)c(=O)n2N)c1 -0.18%
CCOC(=O)CSc1ccccn1 2.15%
